High-throughput results (PubChem)
S2 tox = Viability Counterscreen for Primary qHTS for Inhibitors of ATXN expression; S2 cells (HEK-293 line with an ATXN2-luciferase reporter) viability, CellTiter-Fluor protease fluorescence, 24 h; Potency, µM (top dose mostly 56.7 µM), most hits filed as cytotoxic; hit rate 0.49% among 400,000; note: potency is the fitted concentration of half-maximal effect; nearly all actives have a fitted effect of over 40% in size
ATXN2 expr inh = Primary qHTS for Inhibitors of ATXN expression; AID 1745845, 2022; Potency, µM (titrated, usually from 57 µM), inactives show at the top dose activity change, negative = inhibition, usual class: inhibitors; hit rate 0.72% among 360,000; HEK-293 ATXN2-luciferase reporter, luminescence, 24 h; note: potency is the fitted concentration of half-maximal effect; % is set by controls: 0 for no effect and ±100 for the full control effect; nearly all actives have a fitted effect of over 55% in size
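qHTS (up to 57 uM final) was run with 24 h compound exposure of reporter cells at 37 °C. Each well was multiplexed: SteadyGlo luminescence measured ATXN2-luciferase expression after a fluorogenic Gly-Phe-AFC viability readout (25 uM final).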
HepG2 viability = qHTS for Inhibitors of TGF-b: Cytotox Counterscreen | hit rate 0.76% among 410,000 | Potency, µM (top dose mostly 46.1 µM), for inactives: top-dose activity change, negative = cytotoxicity, usual class: cytotoxic | HepG2 CAGA-GFP viability, ATP luminescence, 18 h; note: potency is the fitted concentration of half-maximal effect
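HepG2 CAGA-GFP cells (1000/well, DMEM with 1% FBS) received compound, then TGF-beta at 500 pg/mL final, and were incubated 18 hours at 37 degrees C. Viability was read by CellTiter-Glo luminescence. Media-only wells were set as complete cell-killing and DMSO as no toxicity.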
TGFb inhibitor = qHTS for Inhibitors of TGF-b; Potency, µM (titrated, usually from 46.1 µM), for the others: top-dose activity, negative = inhibition, usual class: inhibitors; AID 588855, 2011; hit rate 1.2% among 410,000; HepG2 CAGA-GFP TGF-b/SMAD3 reporter, GFP fluorescence, 18 h; TGF-beta stimulated, 500 pg/mL final; note: potency is the fitted concentration of half-maximal effect; % is set by controls: 0 for no effect and ±100 for the full control effect; nearly all actives have a fitted effect of over 65% in size
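Inhibition of TGF-beta-driven CAGA-GFP reporter expression in HEPG2 cells is measured by cellular GFP fluorescence after 18 h stimulation with 500 pg/mL recombinant TGF-beta in 1% FBS medium at 37 degrees C.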
IL1B secr inh = qHTS for Inhibitors of Inflammasome Signaling: IL-1-beta AlphaLISA Primary Screen; AID 743279, 2014; activity change, % at 57.5 µM; hit rate 4.7% among 360,000; THP-1 LPS/ATP IL-1B secretion, AlphaLISA, 16 h; active compounds read low; in the data active = activity change below about -50%; inconclusive = mostly about -30% to -49%; note: % is set by controls: 0 for no effect and ±100 for the full control effect
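THP-1 cells pretreated 1 hr with compounds (up to 57.5 uM final), then stimulated with LPS (250 ng/mL final) plus ATP (1.25 mM final); secreted IL-1B measured by AlphaLISA after 16 hr, decreased signal indicating inhibition.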
An asterisk follows results filed as active; i = inactive; ? = inconclusive; nt = not tested or not shown; ! = not active in a repeat. Sampled rows, rich in hits. Any-hit rate of the full collection: about 5.7%. Unless noted, calls come from the whole dose curve; as a rule, active = well fitted curve in the direction sought with a large enough effect; inconclusive = small, poorly fitted or top-dose-only effect, or another doubt; inactive = no such curve, though single readings can be large; an effect the other way counts as inactive or inconclusive.

SMILES	S2 tox	ATXN2 expr inh	HepG2 viability	TGFb inhibitor	IL1B secr inh
COc1ccccc1C(=O)NC(=S)Nc1ccc(N2CCN(C(=O)c3ccco3)CC2)cc1	i	-37.4%	6.4%	2.5%	?
CCOC(=O)C1CCN(S(=O)(=O)c2ccc(OCC(=O)OC)cc2)CC1	i	-10.7%	-6.1%	-0.2%	-52.8*
CCC(=O)Nc1nc(C)c(-c2csc(Nc3cccc(O)c3)n2)s1	?	nt	-54.3%	?	-75.1*
CCn1cc(/C=C/c2cc[n+](C)cc2)c2ccccc21	i	nt	-39.5%	127.4%	-7.7
COc1ccc(NC(=O)COc2ccc(/C=C/c3cc[n+](C)cc3)cc2OC)cc1	i	-6.6%	-20.2%	-14.1%	-53.6*
Cc1cccc(CN2CC34CCC(CC3S2(=O)=O)O4)c1 (centres undefined)	nt	nt	-1.5%	-19.3%	nt
COc1ccc(S(=O)(=O)Nc2cc(SCC(=O)O)c(O)c3ccccc23)cc1	?	nt	-107.4%	11.2µM*	-58.7*
CCCSc1cc(N2CCCC2)nc(-c2ccccc2)n1	i	-11.2%	-26.4%	7.6%	35.9
COc1cc(Cl)c(C)cc1N1C(=O)[C@@H]2C[C@H]1CN2Cc1ccccn1	i	nt	nt	nt	nt
CSc1ncc2c(n1)-c1ccccc1N(Cc1ccccc1)S2(=O)=O	i	-3.0%	-1.4%	-4.4%	nt
CCn1cc(S(=O)(=O)c2ccc(C)cc2C)c(=O)c2cc(F)c(N3CCCC3)cc21	nt	nt	-22.6%	?	nt
COc1ccccc1NC(=O)Cn1c(=O)n(Cc2ccccc2)c(=O)c2c1c1cc(C)ccc1n2C	i	7.8%	-0.3%	-3.3%	nt
Cn1cnc2c1c(=O)[nH]c(=O)n2C	i	30.6µM*!	nt	nt	nt
CCCn1cc(CN2CCC(C(=O)Nc3cccc(-c4cscn4)c3)CC2)c(C)n1	i	-20.6%	-3.2%	-2.2%	-72.4*
Cc1ccc(NC(=O)CN2C(=O)CSc3ccc(S(=O)(=O)N(C)C)cc32)c(C)c1	i	3.5%	-30.2%	?	nt
Cc1c(/C=C(\C#N)C(=O)Nc2cccc(Cl)c2)c2ccccc2n1Cc1ccccc1	i	2.9%	0.8%	-15.0%	nt
Cc1ccc2oc(-c3ccc(C)c(NC(=O)COc4ccc(Cl)cc4)c3)nc2c1	nt	nt	-9.5%	5.4%	nt
Cc1ccc(-c2nnc(SC(C)C(=O)NCc3ccco3)n2C)cc1 (centres undefined)	nt	nt	-9.0%	-11.9%	nt
COCCN(Cc1cc2cc3c(cc2nc1Cl)OCO3)C(=O)Nc1ccccc1OC	i	-19.9%	-3.6%	-0.1%	-25.9
CCOC(=O)CSc1ccc2nnc(-c3cccs3)n2n1	i	-1.8%	-32.9%	-25.5%	-52.2*
CC(=O)c1ccc(NC(=O)/C(Cl)=C/c2ccccc2)cc1	i	66.9%	0.5%	3.3%	-62.5*
Cc1cc[n+](CCC2CCCCC2)c2ccccc12	nt	nt	-30.8%	?	nt
Cc1cccc(N2CCN(c3nc4ccc(C(=O)c5ccccc5)cc4n4cnnc34)CC2C)c1 (centres undefined)	nt	nt	2.2%	0.0%	nt
Cc1ccc2c(c1)-c1nc(-c3ccc4c(c3)NC(=O)CO4)cc(-c3ccc(F)cc3)c1CO2	i	5.6%	-15.6%	-5.4%	nt
Cc1cccc(C)c1NC(=O)c1cccc2c1C(=O)N(C1CCCCC1)C2	?	-30.1%	-15.1%	?	-61.6*
SMILES	S2 tox	ATXN2 expr inh	HepG2 viability	TGFb inhibitor	IL1B secr inh
CCCCN(C=O)c1c(CC)nc2c(OCC3CCCCC3)cccn12	?	?	-39.4%	12.6µM*	-4.2
CC(/C=C1\SC(=O)N(CC(=O)Nc2cccc(O)c2)C1=O)=C\c1ccccc1	?	-7.8%	-103.7%	?	-56.6*
CC(C)c1ccc(NC(=O)Nc2nc(C(N)C(C)C)cs2)cc1 (centres undefined)	?	?	-101.3%	?	-63.3*
CCS(=O)(=O)CCSc1nc2ccccc2o1	i	7.2%	1.5%	9.4%	3.8
COc1ccc(S(=O)(=O)N2CCCCCC2)cc1C(=O)N(C)Cc1c(F)cccc1Cl	i	4.4%	-3.9%	-3.0%	-14.5
NC(=S)N/N=C/c1c[nH]c2ccccc12	i	nt	-11.1%	-16.5%	0.0
CCCCCCN1C[C@H](n2cc(C3CC3)nn2)[C@@H](O)C[C@@H]1c1ccc(C)cc1	nt	?	15.8µM*	14.1µM*	-4.7
CCOC(=O)N1CCN(Cc2ccc3c(c2)CN(C(=O)c2ccc4ncccc4c2)CCO3)CC1	i	nt	nt	nt	nt
CCOC(=O)CS(=O)(=O)c1ccccc1	i	3.6%	2.8%	-4.9%	?
C/C(=N/NS(=O)(=O)c1ccc(C)c(C)c1)c1c[nH]c2ccccc12	i	0.9%	-27.4%	-22.1%	0.8
COc1ccc(C(C)=O)cc1COc1ccc(F)cc1	i	nt	0.8%	0.3%	4.2
CC[C@]12c3[nH]c4ccccc4c3CCN1C(=O)C(CC(=O)NC/C=C(\C)CCC=C(C)C)C[C@@H]2C(=O)N1CCN(C(=O)C2CC2)CC1 (some centres undefined)	?	?	-2.2%	?	?
CCc1nn2c(=O)cc(COC(=O)c3ccccc3NC(=O)COc3ccc(C)c(C)c3)nc2s1	nt	nt	1.0%	-0.4%	nt
CCN1CCc2c(sc(NC(=O)Nc3ccc(Cl)c(Cl)c3)c2C(N)=O)C1	nt	?	-44.4%	137.5%	-52.0*
COc1ccc2oc(=O)cc(CN3CCN(c4ccccc4F)CC3)c2c1	nt	nt	-30.9%	?	nt
CCN(CC)C(=O)[C@H]1CC(CC(=O)NC/C=C(\C)CCC=C(C)C)C(=O)N2CCc3c([nH]c4ccccc34)[C@]12C (some centres undefined)	?	?	-103.8%	15.8µM*	?
Cc1ccccc1C(=O)N1CCN(c2ccc(NC(=O)c3ccco3)cc2Cl)CC1	?	31.6µM*	-19.6%	?	-88.9*
CN1CCN(c2nc(Nc3cccc(C(F)(F)F)c3)nc(N3CCOCC3)n2)CC1	i	-10.7%	-87.0%	?	-59.1*
